# Experimental data reported in PubChem BioAssay (NCATS).
# Inconclusive results are not listed. The source made the active and inactive calls. Calls come from the whole dose curve; as a rule, active = well fitted curve in either direction with a large enough effect (not every such curve was filed as active); inconclusive = small, poorly fitted or top-dose-only effect, or another doubt; inactive = flat fitted curve, though single readings scatter. Bridge positions count the residues as written; N and C are the ends. Square brackets hold non-standard residues; d marks the D form. Peptide text beside a SMILES is read from it. * marks the point of attachment. Ileψ(thiazoline)Cys = CC[C@H](C)[C@H](N)C1=N[C@H](C(=O)*)CS1; d(aIle) = CC[C@H](C)[C@@H](N)C(=O)O; dOrn = NCCC[C@@H](N)C(=O)O
# Assay: AP1 Signaling Pathway (AID 357)
# Settings: ME-180 (cervical carcinoma) AP-1-bla reporter, EGF-induced, beta-lactamase ratio, 5 h; series mostly up to 17.2 µM
# In short: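 AP-1-bla ME-180 cells with beta-lactamase reporter under AP-1 response element, stimulated with EC50 EGF; compounds titrated, 5 hours at 37 degrees Celsius. CCF4 read at 460/530 nm ratio; positive and negative modulators judged by AC50.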
row,Structure (SMILES),outcome
1,C[C@@H]1C[C@H]2[C@@H]3C[C@H](F)C4=CC(=O)C=C[C@@]4(C)[C@]3(F)[C@H](O)C[C@]2(C)[C@@]1(O)C(=O)CO,inactive
2,C[N+]1(C)CCC[C@H]1C(=O)[O-],inactive
3,C[C@H](O)Cn1cnc2c1c(=O)n(C)c(=O)n2C,inactive
4,CCCCC[C@H](O)/C=C\[C@@H]1[C@H](O)CC(=O)[C@@H]1CCCCCCC(=O)O,inactive
5,CC(=C(CCOP(=O)(O)O)SC(=O)c1ccccc1)N(C=O)Cc1cnc(C)nc1N,inactive
6,CC(C)(CO)[C@H](O)C(=O)NCCC(=O)O,inactive
7,NC[C@@H]1O[C@@H](O[C@H]2[C@H](O)[C@H](O[C@@H]3O[C@H](CO)[C@@H](O)[C@H](N)[C@@H]3O)[C@@H](N)C[C@H]2N)[C@H](N)C[C@@H]1O,inactive
8,S=C(NC1CCCCC1)N1CCC([C@H]2C=NC=N2)CC1,inactive
9,CCc1c(C)[nH]c2c1C(=O)[C@H](CN1CCOCC1)CC2,inactive
10,C=C1c2c(Cl)ccc(O)c2C(O)=C2C(=O)[C@@]3(O)C(O)=C(C(N)=O)C(=O)[C@@H](N(C)C)[C@@H]3[C@@H](O)[C@H]12,inactive
11,CCC(=O)OCC(=O)[C@@]1(OC(=O)CC)[C@H](C)C[C@@H]2[C@@H]3[C@H]([C@@H](O)C[C@@]21C)[C@]1(C)C=CC(=O)C=C1C[C@@H]3Cl,inactive
12,Nc1nc(=S)c2ncn([C@H]3O[C@@H](CO)[C@@H](O)[C@@H]3O)c2[nH]1,inactive
13,C[C@H](CCC(=O)O)[C@H]1CC[C@@H]2[C@H]3[C@@H](CC[C@@]21C)[C@]1(C)CC[C@H](O)C[C@@H]1C[C@@H]3O,inactive
14,CS(=O)(=O)c1ccc([C@H](O)[C@H](CF)NC(=O)C(Cl)Cl)cc1,inactive
15,CC[C@]1(c2ccccc2)NC(=O)N(C)C1=O,inactive
16,CC[C@H](C)[C@H](N)C1=N[C@H](C(=O)N[C@@H](CC(C)C)C(=O)N[C@@H](CCC(=O)O)C(=O)N[C@@H](C(=O)N[C@H]2CCCCNC(=O)[C@@H](CC(N)=O)NC(=O)[C@@H](CC(=O)O)NC(=O)[C@@H](Cc3cnc[nH]3)NC(=O)[C@@H](Cc3ccccc3)NC(=O)[C@@H]([C@@H](C)CC)NC(=O)[C@@H](CCCN)NC2=O)[C@@H](C)CC)CS1 ({Ileψ(thiazoline)Cys}-LE[d(aIle)]K[dOrn][d(aIle)][dF][dH][dD][dN]; lactam 4-C),inactive

row,Structure (SMILES),outcome
1,CO[C@@H]1C=CO[C@]2(C)Oc3c(C)c(O)c4c(O)c(c(C=NN5CCN(C)CC5)c(O)c4c3C2=O)NC(=O)C(C)=CC=C[C@H](C)[C@H](O)[C@H](C)[C@H](O)[C@H](C)[C@H](OC(C)=O)[C@H]1C,inactive
2,COCCOC(=O)C1=C(C)NC(C)=C(C(=O)OC(C)C)[C@H]1c1cccc([N+](=O)[O-])c1,inactive
3,C=C1CC23C[C@H]4[C@@H]5[C@@]6(C)C[C@H](OC(=O)c7ccccc7)[C@@H](OC(C)=O)[C@]57[C@@H]2[C@@H](OC(C)=O)[C@H]1[C@@H](O)[C@H]3[C@H]7N4C6,inactive
4,O=C(N/N=C\c1ccc([N+](=O)[O-])o1)c1ccc(O)cc1,inactive
5,C[C@@H](CNC1CCCCC1)OC(=O)c1ccccc1,inactive
6,CCOC(=O)O[C@@H](C)OC(=O)[C@@H]1N2C(=O)[C@@H](NC(=O)[C@@H](N)c3ccccc3)[C@H]2SC1(C)C,inactive
7,CC#C[C@@]1(O)CC[C@H]2[C@@H]3CCC4=CC(=O)CCC4=C3[C@H](c3ccc(N(C)C)cc3)C[C@]21C,inactive
8,Cc1cccc(CN2CCN([C@@H](c3ccccc3)c3ccc(Cl)cc3)CC2)c1,inactive
9,Cc1ccsc1/C=C\C1=NCCCN1C,inactive
10,CC(=O)O[C@H]1C[C@H]2CC[C@@H]3[C@@H](CC[C@]4(C)[C@H](OC(C)=O)[C@H]([N+]5(C)CCCCC5)C[C@@H]34)[C@]2(C)C[C@H]1[N+]1(C)CCCCC1,inactive
11,COc1cc(OC)c2c(c1Cl)O[C@@]1(C2=O)[C@H](C)CC(=O)C[C@@H]1OC,inactive
12,O[C@H](c1cc(C(F)(F)F)nc2c(C(F)(F)F)cccc12)[C@H]1CCCCN1,inactive
13,O=C(O)COCCN1CCN([C@@H](c2ccccc2)c2ccc(Cl)cc2)CC1,inactive
14,C[N+]1(C)CC[C@@H](OC(=O)[C@@](O)(c2ccccc2)C2CCCC2)C1,inactive
15,C[C@H](NCCC(c1ccccc1)c1ccccc1)c1ccccc1,inactive
